Reference: PubChem BioAssay (EPA / NIEHS)
Results filed as inconclusive are left out. Calls of active or inactive are those of the source. The calls were made as follows, unless noted: active = hit-call score of the fitted dose curve at least 0.9, where 1 is the maximum; inactive = score below 0.9.

Tests used:
[1] = BSK_4H_Eotaxin3: BioMAP Diversity Plus: 4H Assay for Eotaxin 3 Biomarker Activity (AID 2283000); settings: primary human endothelial cells (HUVEC); actives raise or lower the signal;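 as to outcome: CCL26 protein level quantified by ELISA in parallel with SRB cytotoxicity check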
Outline: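 Endothelial primary cells (human umbilical vein) exposed to compound for 24 h. ELISA detection of Eotaxin-3.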

[2] = molecular target: human Peroxisome Proliferator-activated Receptor alpha (PPARa), PPARA (gene 5465) (UniProt Q07869); assay: ATG_PPARa_TRANS: Attagene TRANS-FACTORIAL HepG2 Assay for human Peroxisome Proliferator-activated Receptor alpha (PPARa) (AID 2283001; active = hit-call score of the fitted dose curve at least 0.9, where 1 is the maximum)
human Peroxisome Proliferator-activated Receptor alpha (PPARa), PPARA (gene 5465), sequence (Q07869 whole entry, looked up, the tested form may be a part): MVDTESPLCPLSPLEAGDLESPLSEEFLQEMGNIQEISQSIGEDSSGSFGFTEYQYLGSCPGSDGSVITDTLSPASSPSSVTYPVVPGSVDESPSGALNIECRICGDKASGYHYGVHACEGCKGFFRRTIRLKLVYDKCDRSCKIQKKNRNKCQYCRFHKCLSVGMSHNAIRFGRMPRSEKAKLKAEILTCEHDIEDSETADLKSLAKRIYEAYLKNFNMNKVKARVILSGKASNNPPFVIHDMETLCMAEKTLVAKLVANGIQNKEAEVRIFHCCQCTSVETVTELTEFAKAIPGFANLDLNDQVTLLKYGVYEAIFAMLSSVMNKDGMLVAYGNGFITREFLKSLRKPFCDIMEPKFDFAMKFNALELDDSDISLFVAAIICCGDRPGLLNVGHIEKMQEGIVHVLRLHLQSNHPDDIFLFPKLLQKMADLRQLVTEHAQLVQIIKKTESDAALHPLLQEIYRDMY
Outline: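 Measures transcriptional activity of an exogenous chimeric PPARa-Gal4 protein in transiently transfected HepG2 cells after 24 h dosing. Reporter mRNA quantified via RT-PCR and capillary electrophoresis; DMSO served as negative control.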

[3] = molecular target: human Peroxisome Proliferator-activated Receptor delta (PPARd), PPARD (gene 5467) (UniProt Q03181); assay: ATG_PPARd_TRANS: Attagene TRANS-FACTORIAL HepG2 Assay for human Peroxisome Proliferator-activated Receptor delta (PPARd) (AID 2283002; active = hit-call score of the fitted dose curve at least 0.9, where 1 is the maximum)
human Peroxisome Proliferator-activated Receptor delta (PPARd), PPARD (gene 5467), sequence (Q03181 whole entry, looked up, the tested form may be a part): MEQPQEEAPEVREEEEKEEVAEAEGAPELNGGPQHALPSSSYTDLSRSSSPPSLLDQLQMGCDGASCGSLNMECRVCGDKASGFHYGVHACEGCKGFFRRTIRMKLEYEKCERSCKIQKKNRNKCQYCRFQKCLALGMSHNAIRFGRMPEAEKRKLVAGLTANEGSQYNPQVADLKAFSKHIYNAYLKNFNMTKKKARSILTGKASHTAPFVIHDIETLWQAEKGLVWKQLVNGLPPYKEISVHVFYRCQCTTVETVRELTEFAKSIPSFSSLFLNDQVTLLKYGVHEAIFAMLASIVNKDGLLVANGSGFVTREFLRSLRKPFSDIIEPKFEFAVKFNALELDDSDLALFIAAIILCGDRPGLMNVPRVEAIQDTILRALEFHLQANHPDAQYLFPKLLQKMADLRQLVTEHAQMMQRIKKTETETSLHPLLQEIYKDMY
Outline: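 Read-out: reporter mRNA induction, quantified by fluorescent RT-PCR products resolved by capillary electrophoresis. Human HepG2 liver cells carried transiently transfected Gal4-UAS reporter constructs with chimeric NR-Gal4 fusions. Cells were dosed for 24 h; DMSO served as baseline.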

[4] = read-out: Intercellular Adhesion Molecule 1 (ICAM1), ICAM1 (gene 3383); assay: BSK_3C_ICAM1: BioMAP Diversity Plus: 3C Assay for Intercellular Adhesion Molecule 1 (ICAM1) Biomarker Activity (AID 2283003); settings: primary human endothelial cells (HUVEC); actives raise or lower the signal
Outline: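 Human vascular endothelial primary cells, 3C conditions, 24 h treatment. ICAM-1 by ELISA.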

[5] = BSK_3C_Proliferation: Cell Proliferation Assessment in the BioMAP Diversity Plus: 3C Assay (AID 2283006); settings: primary human endothelial cells (HUVEC);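 as to AC50: potency may reflect either rise or fall in cell number versus DMSO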
Outline: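 Proliferation of human vascular endothelial primary cells after 48 h dosing, quantified as SRB-stained protein at 560 nm relative to DMSO.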

[6] = molecular target: Nuclear receptor subfamily 1 group I member 2 (Homo sapiens) (UniProt O75469); assay: ATG_PXR_TRANS: Attagene TRANS-FACTORIAL HepG2 Assay for human Pregnane X Receptor (PXR) (AID 2283008; active = hit-call score of the fitted dose curve at least 0.9, where 1 is the maximum)
Nuclear receptor subfamily 1 group I member 2 (Homo sapiens), sequence (O75469 whole entry, looked up, the tested form may be a part): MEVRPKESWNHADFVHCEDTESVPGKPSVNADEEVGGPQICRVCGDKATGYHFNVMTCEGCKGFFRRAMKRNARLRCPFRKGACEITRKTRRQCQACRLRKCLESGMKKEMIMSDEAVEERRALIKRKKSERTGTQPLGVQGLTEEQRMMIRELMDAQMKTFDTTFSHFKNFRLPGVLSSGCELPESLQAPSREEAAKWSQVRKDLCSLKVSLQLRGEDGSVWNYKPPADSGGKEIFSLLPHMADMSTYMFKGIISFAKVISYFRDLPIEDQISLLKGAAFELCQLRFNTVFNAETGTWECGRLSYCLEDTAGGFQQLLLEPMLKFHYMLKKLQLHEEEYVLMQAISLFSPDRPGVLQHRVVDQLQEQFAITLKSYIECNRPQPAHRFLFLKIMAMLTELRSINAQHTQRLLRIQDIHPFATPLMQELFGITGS
Outline: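 Fluorescence intensity of FAM-labelled, HpaI-digested reporter amplicons, separated by capillary electrophoresis, quantifies induction. HepG2 cells with PXR-Gal4 trans-reporter system were exposed 24 h; DMSO defines baseline.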

[7] = molecular target: human RAR-related Orphan Receptor beta (RORb), RORB (gene 6096) (UniProt Q92753); assay: ATG_RORb_TRANS: Attagene TRANS-FACTORIAL HepG2 Assay for human RAR-related Orphan Receptor beta (RORb) (AID 2283010; active = hit-call score of the fitted dose curve at least 0.9, where 1 is the maximum)
Outline: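 In this TRANS-format test, human HepG2 cells express chimeric NR-Gal4 fusion proteins driving GAL4-UAS reporters. After 24 h dosing, reporter transcripts are measured by fluorescent RT-PCR/capillary electrophoresis, with DMSO as negative control.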

[8] = molecular target: human RAR-related Orphan Receptor gamma (RORg), RORC (gene 6097) (UniProt P51449); assay: ATG_RORg_TRANS: Attagene TRANS-FACTORIAL HepG2 Assay for human RAR-related Orphan Receptor gamma (RORg) (AID 2283011; active = hit-call score of the fitted dose curve at least 0.9, where 1 is the maximum)
Outline: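 Activity is scored as increase in GAL4-UAS reporter mRNA over DMSO, detected by fluorescent RT-PCR and capillary electrophoresis in HepG2 cells transiently expressing a RORg-Gal4 chimera, 24 h after dosing.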

[9] = molecular target: Retinoic acid receptor RXR-alpha (Homo sapiens) (UniProt P19793); assay: ATG_RXRa_TRANS: Attagene TRANS-FACTORIAL HepG2 Assay for human Retinoid X Receptor alpha (RXRa) (AID 2283012; active = hit-call score of the fitted dose curve at least 0.9, where 1 is the maximum)
Retinoic acid receptor RXR-alpha (Homo sapiens), sequence (P19793 whole entry, looked up, the tested form may be a part): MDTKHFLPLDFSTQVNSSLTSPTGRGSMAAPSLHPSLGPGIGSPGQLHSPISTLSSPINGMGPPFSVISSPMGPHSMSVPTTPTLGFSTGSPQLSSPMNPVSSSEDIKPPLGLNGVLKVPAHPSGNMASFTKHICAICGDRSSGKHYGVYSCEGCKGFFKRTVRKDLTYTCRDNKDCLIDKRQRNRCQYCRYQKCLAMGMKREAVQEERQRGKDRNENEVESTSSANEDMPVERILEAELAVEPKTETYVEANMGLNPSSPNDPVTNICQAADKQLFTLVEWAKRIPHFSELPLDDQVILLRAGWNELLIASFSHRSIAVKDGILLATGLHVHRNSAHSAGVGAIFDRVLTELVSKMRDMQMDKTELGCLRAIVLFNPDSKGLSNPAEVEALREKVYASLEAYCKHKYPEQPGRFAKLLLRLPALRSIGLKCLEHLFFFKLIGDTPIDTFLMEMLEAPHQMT
Outline: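 Cells (HepG2) carried transiently transfected GAL4-responsive reporter units. Following a 24 h chemical incubation, reporter mRNA induction was read via RT-PCR fragment analysis; DMSO served as negative control and baseline.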

[10] = molecular target: human Retinoid X Receptor beta (RXRb), RXRB (gene 6257) (UniProt P28702); assay: ATG_RXRb_TRANS: Attagene TRANS-FACTORIAL HepG2 Assay for human Retinoid X Receptor beta (RXRb) (AID 2283013; active = hit-call score of the fitted dose curve at least 0.9, where 1 is the maximum)
human Retinoid X Receptor beta (RXRb), RXRB (gene 6257), sequence (P28702 whole entry, looked up): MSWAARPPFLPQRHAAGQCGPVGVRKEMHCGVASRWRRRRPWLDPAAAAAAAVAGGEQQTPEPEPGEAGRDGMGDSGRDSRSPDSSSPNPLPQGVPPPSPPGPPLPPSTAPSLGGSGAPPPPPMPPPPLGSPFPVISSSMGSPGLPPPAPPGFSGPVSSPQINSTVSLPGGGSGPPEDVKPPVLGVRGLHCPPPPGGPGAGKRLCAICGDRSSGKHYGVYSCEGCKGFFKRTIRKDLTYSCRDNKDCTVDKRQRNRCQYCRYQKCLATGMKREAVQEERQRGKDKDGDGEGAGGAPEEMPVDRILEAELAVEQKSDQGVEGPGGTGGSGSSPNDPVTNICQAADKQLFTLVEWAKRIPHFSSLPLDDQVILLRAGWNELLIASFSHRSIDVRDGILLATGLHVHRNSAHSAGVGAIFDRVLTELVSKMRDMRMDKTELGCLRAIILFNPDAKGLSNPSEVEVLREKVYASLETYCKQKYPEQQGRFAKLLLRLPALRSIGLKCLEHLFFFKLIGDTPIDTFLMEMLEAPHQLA
Outline: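 Multiplexed TRANS reporter assay in HepG2; 24 h dosing; reporter mRNA by RT-PCR/CE fluorescence; gain-of-signal relative to DMSO.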

[11] = molecular target: human Thyroid Receptor alpha (THRa1), THRA (gene 7067) (UniProt P10827); assay: ATG_THRa1_TRANS: Attagene TRANS-FACTORIAL HepG2 Assay for human Thyroid Receptor alpha (THRa1) (AID 2283014; active = hit-call score of the fitted dose curve at least 0.9, where 1 is the maximum)
human Thyroid Receptor alpha (THRa1), THRA (gene 7067), sequence (P10827 whole entry, looked up, the tested form may be a part): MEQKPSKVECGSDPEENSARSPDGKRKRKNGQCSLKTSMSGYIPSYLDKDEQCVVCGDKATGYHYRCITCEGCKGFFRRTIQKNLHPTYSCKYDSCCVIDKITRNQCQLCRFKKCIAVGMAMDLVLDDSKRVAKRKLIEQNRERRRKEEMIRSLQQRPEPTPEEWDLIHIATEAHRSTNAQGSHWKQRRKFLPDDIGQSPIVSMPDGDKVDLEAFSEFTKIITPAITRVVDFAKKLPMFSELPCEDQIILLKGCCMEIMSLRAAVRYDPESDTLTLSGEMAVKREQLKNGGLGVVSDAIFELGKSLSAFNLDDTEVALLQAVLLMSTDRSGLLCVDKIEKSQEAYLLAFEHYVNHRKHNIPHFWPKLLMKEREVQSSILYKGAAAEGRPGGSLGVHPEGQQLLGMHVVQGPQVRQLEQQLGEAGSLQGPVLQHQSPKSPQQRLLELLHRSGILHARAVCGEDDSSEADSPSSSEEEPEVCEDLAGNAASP
Outline: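 First, HepG2 cells receive multiple GAL4-UAS reporter units and the chimeric receptor. They are then dosed for 24 h, after which RNA is reverse-transcribed, amplified, labelled, HpaI-cut and sized by capillary electrophoresis; gain relative to DMSO is scored.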

[12] = read-out: E-selectin (Homo sapiens) (UniProt P16581); assay: BSK_3C_Eselectin: BioMAP Diversity Plus: 3C Assay for Eselectin Biomarker Activity (AID 2283015); settings: primary human endothelial cells (HUVEC); actives raise or lower the signal;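 also: cell surface E-selectin protein quantified by ELISA 24 h after dosing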
Outline: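 Human vascular endothelium from umbilical vein is exposed to test chemicals for 24 h. E-selectin levels are read by ELISA and compared with DMSO controls.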

[13] = read-out: Interleukin-1 alpha (IL1a), IL1A (gene 3552); assay: BSK_BE3C_IL1a: BioMAP Diversity Plus: BE3C Assay for Interleukin-1 alpha (IL1a) Biomarker Activity (AID 2283016); settings: primary human bronchial epithelial cells; actives raise or lower the signal
Outline: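 Cultures of primary human bronchial epithelial cells receive test chemical. After 24 h, IL-1a is quantified by ELISA, while parallel wells are fixed in TCA and SRB-stained for total protein. Changes in either direction are fitted relative to DMSO.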

[14] = read-out: Monocyte Chemoattractant Protein-1 (MCP1), CCL2 (gene 6347); assay: BSK_3C_MCP1: BioMAP Diversity Plus: 3C Assay for Monocyte Chemoattractant Protein-1 (MCP1) Biomarker Activity (AID 2283017); settings: primary human endothelial cells (HUVEC); actives raise or lower the signal
Outline: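 Endothelial cells from human umbilical vein are dosed with chemical, cultured 24 h, then assayed for MCP-1 by ELISA; both increases and decreases are modelled against DMSO controls.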

[15] = read-out: Monocyte Chemoattractant Protein-1 (MCP1), CCL2 (gene 6347); assay: BSK_4H_MCP1: BioMAP Diversity Plus: 4H Assay for Monocyte Chemoattractant Protein-1 (MCP1) Biomarker Activity (AID 2283018); settings: primary human endothelial cells (HUVEC); actives raise or lower the signal
Outline: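 Readout: MCP-1 ELISA on compound-treated HUVEC, sampled 24 h post-dosing. Baseline and negative control DMSO; bidirectional fit. Overt toxicity checked alongside by sulforhodamine B protein staining at time of biomarker measurement.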

[16] = read-out: Human Leukocyte Antigen - DR isotype (HLADR), HLA-DRA (gene 3122); assay: BSK_3C_HLADR: BioMAP Diversity Plus: 3C Assay for Human Leukocyte Antigen - DR isotype (HLADR) Biomarker Activity (AID 2283019); settings: primary human endothelial cells (HUVEC); actives raise or lower the signal;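 as to outcome: ELISA of cell-surface HLA-DR on HUVEC 24 h after dosing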
Outline: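 Endothelial cells from human umbilical vein are treated with test chemical; after 24 h, HLA-DR levels are measured by ELISA. Data are fitted in both directions using DMSO as the baseline.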

[17] = molecular target: human Retinoic Acid Receptor beta (RARb), RARB (gene 5915) (UniProt P10826); assay: ATG_RARb_TRANS: Attagene TRANS-FACTORIAL HepG2 Assay for human Retinoic Acid Receptor beta (AID 2283004; active = hit-call score of the fitted dose curve at least 0.9, where 1 is the maximum)
human Retinoic Acid Receptor beta (RARb), RARB (gene 5915), sequence (P10826 whole entry, looked up, the tested form may be a part): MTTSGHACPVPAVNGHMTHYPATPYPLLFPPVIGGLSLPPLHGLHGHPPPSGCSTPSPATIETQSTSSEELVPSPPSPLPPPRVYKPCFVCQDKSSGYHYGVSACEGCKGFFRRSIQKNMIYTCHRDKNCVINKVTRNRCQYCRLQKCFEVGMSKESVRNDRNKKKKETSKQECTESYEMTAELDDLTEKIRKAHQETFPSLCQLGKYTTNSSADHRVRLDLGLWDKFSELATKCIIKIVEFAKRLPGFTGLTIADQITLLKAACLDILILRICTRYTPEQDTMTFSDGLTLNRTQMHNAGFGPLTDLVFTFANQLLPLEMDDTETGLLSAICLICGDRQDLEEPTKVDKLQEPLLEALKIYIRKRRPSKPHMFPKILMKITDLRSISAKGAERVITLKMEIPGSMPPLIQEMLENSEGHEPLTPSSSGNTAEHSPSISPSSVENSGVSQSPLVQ
Outline: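 HepG2, transient MRTU transfection, NR–Gal4 chimera, 24 h treatment; RT-PCR plus CE fluorescence detection of reporter mRNA; gain of signal vs DMSO.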

[18] = molecular target: Retinoic acid receptor alpha (Homo sapiens) (UniProt P10276); assay: ATG_RARa_TRANS: Attagene TRANS-FACTORIAL HepG2 Assay for human Retinoic Acid Receptor alpha (RARa) (AID 2283005; active = hit-call score of the fitted dose curve at least 0.9, where 1 is the maximum)
Retinoic acid receptor alpha (Homo sapiens), sequence (P10276 whole entry, looked up, the tested form may be a part): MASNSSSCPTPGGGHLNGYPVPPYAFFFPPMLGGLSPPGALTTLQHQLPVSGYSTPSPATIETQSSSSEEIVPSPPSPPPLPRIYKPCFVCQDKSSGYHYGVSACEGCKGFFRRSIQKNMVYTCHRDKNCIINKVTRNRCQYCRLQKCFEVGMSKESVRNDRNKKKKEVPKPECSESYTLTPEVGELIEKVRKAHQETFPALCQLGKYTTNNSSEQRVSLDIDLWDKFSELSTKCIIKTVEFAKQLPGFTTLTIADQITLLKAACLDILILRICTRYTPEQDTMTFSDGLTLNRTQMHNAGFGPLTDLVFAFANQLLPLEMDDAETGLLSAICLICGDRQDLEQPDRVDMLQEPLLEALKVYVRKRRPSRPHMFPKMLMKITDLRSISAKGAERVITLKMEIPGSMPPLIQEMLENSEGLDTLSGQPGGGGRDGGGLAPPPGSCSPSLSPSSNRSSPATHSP
Outline: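 HepG2 transiently transfected with multiplex GAL4-UAS reporter units including a human RARa–GAL4 chimera; 24 h compound exposure. Reporter mRNA quantified by RT-PCR, 6-FAM labeling and capillary electrophoresis; gain of signal versus DMSO.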

[19] = molecular target: human Retinoic Acid Receptor gamma (RARg), RARG (gene 5916) (UniProt P13631); assay: ATG_RARg_TRANS: Attagene TRANS-FACTORIAL HepG2 Assay for human Retinoic Acid Receptor gamma (RARg) (AID 2283009; active = hit-call score of the fitted dose curve at least 0.9, where 1 is the maximum)
human Retinoic Acid Receptor gamma (RARg), RARG (gene 5916), sequence (P13631 whole entry, looked up, the tested form may be a part): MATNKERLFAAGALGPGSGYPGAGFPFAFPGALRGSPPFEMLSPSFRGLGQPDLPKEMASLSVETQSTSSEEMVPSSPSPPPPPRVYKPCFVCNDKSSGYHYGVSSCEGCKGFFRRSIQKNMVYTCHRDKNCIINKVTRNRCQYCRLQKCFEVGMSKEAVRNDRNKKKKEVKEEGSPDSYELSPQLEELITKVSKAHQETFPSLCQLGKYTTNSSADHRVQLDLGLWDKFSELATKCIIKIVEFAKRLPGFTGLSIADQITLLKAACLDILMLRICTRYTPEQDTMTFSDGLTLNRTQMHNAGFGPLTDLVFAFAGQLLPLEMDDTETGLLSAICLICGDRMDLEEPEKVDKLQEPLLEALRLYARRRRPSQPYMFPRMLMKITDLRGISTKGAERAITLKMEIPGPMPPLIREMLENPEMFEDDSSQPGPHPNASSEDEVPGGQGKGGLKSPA
Outline: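 HepG2, RARg-GAL4 TRANS system, 24 h exposure; reporter mRNA by RT-PCR + CE fluorescence; increase over DMSO.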

E-selectin (Homo sapiens), sequence (P16581 whole entry, looked up): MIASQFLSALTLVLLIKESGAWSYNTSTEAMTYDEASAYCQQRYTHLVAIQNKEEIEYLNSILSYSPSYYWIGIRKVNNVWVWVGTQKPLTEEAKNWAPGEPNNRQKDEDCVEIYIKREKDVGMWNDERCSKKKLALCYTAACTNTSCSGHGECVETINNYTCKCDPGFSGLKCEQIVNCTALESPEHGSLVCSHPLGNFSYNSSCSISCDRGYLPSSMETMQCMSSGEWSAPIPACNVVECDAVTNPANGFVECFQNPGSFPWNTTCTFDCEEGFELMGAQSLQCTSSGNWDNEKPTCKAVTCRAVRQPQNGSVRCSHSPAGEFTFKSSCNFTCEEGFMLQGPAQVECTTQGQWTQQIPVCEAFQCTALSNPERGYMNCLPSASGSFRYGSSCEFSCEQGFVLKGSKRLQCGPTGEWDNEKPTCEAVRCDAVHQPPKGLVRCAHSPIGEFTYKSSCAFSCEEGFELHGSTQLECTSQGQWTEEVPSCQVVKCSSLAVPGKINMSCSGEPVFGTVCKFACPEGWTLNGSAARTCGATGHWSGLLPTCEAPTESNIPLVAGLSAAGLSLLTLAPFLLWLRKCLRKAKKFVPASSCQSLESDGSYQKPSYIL

## CCOc1ccc2c(c1)C(C)=CC(C)(C)N2
[1]
  outcome: inactive
[2]
  outcome: inactive
[3]
  AC50: 170 µM (active)
[4]
  outcome: inactive
[5]
  outcome: inactive
[6]
  AC50: 1.86 µM (active)
[7]
  outcome: inactive
[8]
  outcome: inactive
[9]
  AC50: 100 µM (active)
[10]
  AC50: 6.69 µM (active)
[11]
  AC50: 100 µM (active)
[12]
  outcome: inactive
[13]
  outcome: inactive
[14]
  outcome: inactive
[15]
  outcome: inactive
[16]
  outcome: inactive

## CC(C)(C)c1cc(O)c(C(C)(C)C)cc1O
[1]
  AC50: 6.65 µM (active)
[2]
  outcome: inactive
[3]
  outcome: inactive
[4]
  outcome: inactive
[17]
  outcome: inactive
[18]
  outcome: inactive
[5]
  AC50: 8.74 µM (active)
[6]
  AC50: 2.99 µM (active)
[19]
  outcome: inactive
[9]
  AC50: 60.2 µM (active)
[10]
  AC50: 59.4 µM (active)
[12]
  outcome: inactive
[13]
  outcome: inactive
[14]
  outcome: inactive
[15]
  AC50: 2.88 µM (active)
[16]
  AC50: 9 µM (active)

## CCCCCCCCCCCCCCCC
[1]
  outcome: inactive
[2]
  outcome: inactive
[4]
  outcome: inactive
[17]
  outcome: inactive
[18]
  outcome: inactive
[5]
  outcome: inactive
[19]
  outcome: inactive
[9]
  outcome: inactive
[11]
  outcome: inactive
[12]
  outcome: inactive
[13]
  outcome: inactive
[14]
  outcome: inactive
[15]
  outcome: inactive
[16]
  outcome: inactive

## CC(=O)C(C)=CC1C(C)=CCCC1(C)C (stereo not drawn)
[1]
  outcome: inactive
[2]
  outcome: inactive
[3]
  outcome: inactive
[4]
  outcome: inactive
[5]
  outcome: inactive
[9]
  outcome: inactive
[10]
  AC50: 27.9 µM (active)
[12]
  outcome: inactive
[13]
  outcome: inactive
[14]
  outcome: inactive
[15]
  outcome: inactive
[16]
  outcome: inactive
